How the values were obtained:
Test in all cases: log2 ratio of Biotin-Ahx-Ub-VS probe labelling (fragment/DMSO); higher = less target engagement (more negative = stronger competition), active = hit call of the paper (q ≤ 0.05, log2 ratio ≤ -1)
Details in all cases: compound concentration: 200 uM; treatment time: 3 h
OTUD6B = target: T1, OTUD6B (UniProt Q8N6M0)
T1 sequence (whole entry): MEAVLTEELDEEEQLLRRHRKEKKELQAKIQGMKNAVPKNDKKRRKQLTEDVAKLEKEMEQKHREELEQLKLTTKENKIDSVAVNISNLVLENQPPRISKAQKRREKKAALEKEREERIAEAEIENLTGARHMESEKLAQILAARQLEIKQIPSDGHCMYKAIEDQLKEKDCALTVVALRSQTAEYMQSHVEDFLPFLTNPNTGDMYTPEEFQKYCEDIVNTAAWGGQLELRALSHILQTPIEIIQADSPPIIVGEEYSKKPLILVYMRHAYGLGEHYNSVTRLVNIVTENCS
Outline: (§1)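 Global-median-normalised Spectronaut label-free quantities were compared by unpaired t-test, and values are average log2 ratios of fragment over vehicle. Only proteins with ≥2 unique peptides were used. HEK293T lysate (495 µg per sample) was treated in triplicate with fragment at 200 µM or vehicle for 3 h and then with Biotin-Ahx-Ub-VS at 0.5 µM final for 1 h. Labelled DUBs were then NeutrAvidin-enriched, digested with LysC and trypsin, and run by diaPASEF LC-MS/MS.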

OTUD7B = target: T2, OTUD7B (UniProt Q6GQQ9)
T2 sequence (whole entry): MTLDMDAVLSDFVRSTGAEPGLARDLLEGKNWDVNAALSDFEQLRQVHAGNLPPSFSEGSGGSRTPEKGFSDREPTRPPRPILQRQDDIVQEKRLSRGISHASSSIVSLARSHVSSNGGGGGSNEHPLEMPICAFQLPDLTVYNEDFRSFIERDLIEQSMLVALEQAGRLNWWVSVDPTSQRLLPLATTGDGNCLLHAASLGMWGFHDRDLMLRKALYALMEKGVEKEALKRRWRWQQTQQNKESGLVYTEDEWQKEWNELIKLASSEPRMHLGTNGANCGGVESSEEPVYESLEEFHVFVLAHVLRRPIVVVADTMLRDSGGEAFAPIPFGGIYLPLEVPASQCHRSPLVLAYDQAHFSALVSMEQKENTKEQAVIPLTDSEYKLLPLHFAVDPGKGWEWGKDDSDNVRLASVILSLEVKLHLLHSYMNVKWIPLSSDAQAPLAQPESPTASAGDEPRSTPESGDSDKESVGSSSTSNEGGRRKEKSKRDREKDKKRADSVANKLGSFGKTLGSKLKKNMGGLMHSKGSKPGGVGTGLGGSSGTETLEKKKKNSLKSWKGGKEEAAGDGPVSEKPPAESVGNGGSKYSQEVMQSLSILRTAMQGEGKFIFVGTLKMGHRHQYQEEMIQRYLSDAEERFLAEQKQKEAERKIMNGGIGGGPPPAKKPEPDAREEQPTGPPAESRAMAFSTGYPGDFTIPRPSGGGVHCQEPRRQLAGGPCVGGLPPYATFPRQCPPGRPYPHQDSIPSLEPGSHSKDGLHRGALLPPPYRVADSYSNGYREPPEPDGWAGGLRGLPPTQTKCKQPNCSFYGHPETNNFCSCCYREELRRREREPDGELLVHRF
Outline: as §1

PRPF8 = PRPF8 (UniProt Q6P2Q9)
Outline: as §1

PSMD7 = target: T3, PSMD7 (UniProt P51665)
T3 sequence (whole entry): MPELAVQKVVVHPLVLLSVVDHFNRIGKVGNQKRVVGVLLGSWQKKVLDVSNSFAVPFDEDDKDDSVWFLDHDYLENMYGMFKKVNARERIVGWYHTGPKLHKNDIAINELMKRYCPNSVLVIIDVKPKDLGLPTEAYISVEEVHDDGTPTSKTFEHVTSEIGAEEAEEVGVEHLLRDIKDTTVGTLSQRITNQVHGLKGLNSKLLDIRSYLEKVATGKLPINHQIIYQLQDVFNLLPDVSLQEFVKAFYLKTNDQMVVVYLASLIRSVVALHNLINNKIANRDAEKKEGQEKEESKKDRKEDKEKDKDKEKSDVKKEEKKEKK
Outline: as §1

UCHL1 = UCHL1 (UniProt P09936)
Chain of UCHL1 (P09936 whole entry, looked up): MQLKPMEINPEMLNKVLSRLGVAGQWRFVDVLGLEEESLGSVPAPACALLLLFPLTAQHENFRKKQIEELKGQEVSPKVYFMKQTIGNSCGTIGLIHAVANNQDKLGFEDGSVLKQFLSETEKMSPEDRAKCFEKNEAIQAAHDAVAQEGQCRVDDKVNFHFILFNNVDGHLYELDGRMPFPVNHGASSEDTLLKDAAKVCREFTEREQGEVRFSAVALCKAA
Outline: as §1

UCHL3 = target: T4, UCHL3 (UniProt P15374)
T4 sequence (whole entry): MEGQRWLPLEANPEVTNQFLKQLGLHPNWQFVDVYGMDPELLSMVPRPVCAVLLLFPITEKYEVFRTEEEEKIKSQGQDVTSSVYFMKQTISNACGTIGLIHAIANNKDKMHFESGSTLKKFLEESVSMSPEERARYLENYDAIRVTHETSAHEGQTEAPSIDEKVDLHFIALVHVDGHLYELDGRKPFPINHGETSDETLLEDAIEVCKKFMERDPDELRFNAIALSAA
Outline: as §1

UCHL5 = target: T5, UCHL5 (UniProt Q9Y5K5)
T5 sequence (whole entry): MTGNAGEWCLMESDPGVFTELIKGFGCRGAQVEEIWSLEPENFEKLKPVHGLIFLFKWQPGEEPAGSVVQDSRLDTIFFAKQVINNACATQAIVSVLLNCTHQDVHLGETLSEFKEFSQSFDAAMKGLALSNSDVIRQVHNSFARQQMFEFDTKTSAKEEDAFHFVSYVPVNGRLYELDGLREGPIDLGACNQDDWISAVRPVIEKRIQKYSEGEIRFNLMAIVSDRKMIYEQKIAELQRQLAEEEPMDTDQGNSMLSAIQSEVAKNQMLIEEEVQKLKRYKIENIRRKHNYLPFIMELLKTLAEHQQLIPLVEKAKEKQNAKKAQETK
Outline: as §1

USP10 = USP10 (UniProt Q14694)
Chain of USP10 (Q14694 whole entry): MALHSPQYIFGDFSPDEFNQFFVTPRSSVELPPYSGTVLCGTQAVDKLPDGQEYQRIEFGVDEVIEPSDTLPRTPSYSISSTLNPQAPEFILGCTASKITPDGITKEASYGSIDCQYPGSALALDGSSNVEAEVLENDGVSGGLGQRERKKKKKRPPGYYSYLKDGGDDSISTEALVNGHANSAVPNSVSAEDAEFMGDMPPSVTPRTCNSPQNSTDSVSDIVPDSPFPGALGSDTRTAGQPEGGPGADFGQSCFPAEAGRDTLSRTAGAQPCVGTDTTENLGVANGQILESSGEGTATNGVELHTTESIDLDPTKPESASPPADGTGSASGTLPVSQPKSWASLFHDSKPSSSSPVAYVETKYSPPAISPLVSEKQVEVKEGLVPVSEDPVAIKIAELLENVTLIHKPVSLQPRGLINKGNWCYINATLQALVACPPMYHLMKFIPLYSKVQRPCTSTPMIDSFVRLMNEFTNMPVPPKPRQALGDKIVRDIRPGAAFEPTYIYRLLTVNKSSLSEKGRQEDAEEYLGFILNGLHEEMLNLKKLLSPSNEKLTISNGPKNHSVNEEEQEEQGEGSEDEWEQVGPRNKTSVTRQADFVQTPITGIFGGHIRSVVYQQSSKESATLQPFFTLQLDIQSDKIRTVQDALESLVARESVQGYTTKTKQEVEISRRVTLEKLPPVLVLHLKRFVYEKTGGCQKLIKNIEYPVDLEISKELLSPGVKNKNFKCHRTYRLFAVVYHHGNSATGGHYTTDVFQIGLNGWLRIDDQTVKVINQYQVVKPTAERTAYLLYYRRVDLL
Outline: as §1

USP15 = target: T6, USP15 (UniProt Q9Y4E8)
T6 sequence (whole entry): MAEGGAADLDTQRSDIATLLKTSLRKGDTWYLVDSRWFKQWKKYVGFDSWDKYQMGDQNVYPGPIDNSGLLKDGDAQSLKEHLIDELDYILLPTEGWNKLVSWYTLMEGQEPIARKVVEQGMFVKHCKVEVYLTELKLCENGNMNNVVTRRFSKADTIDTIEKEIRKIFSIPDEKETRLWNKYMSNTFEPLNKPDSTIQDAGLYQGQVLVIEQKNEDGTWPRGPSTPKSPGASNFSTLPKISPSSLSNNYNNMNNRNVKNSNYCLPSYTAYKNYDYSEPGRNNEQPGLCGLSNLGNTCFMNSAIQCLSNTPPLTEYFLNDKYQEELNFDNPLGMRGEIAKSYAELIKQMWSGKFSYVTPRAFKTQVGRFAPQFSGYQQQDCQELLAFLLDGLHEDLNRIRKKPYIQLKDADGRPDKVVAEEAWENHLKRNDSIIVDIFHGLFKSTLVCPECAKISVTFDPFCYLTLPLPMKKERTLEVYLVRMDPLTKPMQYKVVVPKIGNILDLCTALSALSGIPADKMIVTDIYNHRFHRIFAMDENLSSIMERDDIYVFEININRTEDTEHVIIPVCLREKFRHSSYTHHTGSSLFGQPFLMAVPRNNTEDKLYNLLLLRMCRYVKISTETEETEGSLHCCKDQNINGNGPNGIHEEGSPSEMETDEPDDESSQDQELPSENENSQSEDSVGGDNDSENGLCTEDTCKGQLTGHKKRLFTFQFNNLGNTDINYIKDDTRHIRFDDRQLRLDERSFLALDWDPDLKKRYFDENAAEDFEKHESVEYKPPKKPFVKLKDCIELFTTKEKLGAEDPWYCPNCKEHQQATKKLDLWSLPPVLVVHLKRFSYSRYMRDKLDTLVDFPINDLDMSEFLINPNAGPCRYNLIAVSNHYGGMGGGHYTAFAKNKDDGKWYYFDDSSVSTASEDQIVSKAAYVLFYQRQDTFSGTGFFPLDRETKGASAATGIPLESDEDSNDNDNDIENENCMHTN
Outline: as §1

Measured: log2 ratio of Biotin-Ahx-Ub-VS probe labelling

CC1CN(c2ccc(NC(=O)CCl)cc2)CC(C)O1 (centres undefined)
inactive: OTUD6B -0.241 | OTUD7B -0.313 | PRPF8 0.0099 | PSMD7 -0.00447 | UCHL3 0.00853 | UCHL5 -0.366 | USP10 -0.118 | USP15 -0.153
active: UCHL1 -1.48

From the supplement of paper PMC11732987, “Enantioselective OTUD7B fragment discovery through chemoproteomics screening and high-throughput optimisation” (Communications Chemistry, 2025)
